# Compound activity from PubChem.
# Shown are actives, neighbours in structure and some others; about 1.6% of the full set was active somewhere.
# Sa RN4220 lethal: growth inhibition of S. aureus RN4220, primary screen, OD600; inhibition, % (test concentration not listed); actives 0.33% (n = 330,000); 16 h; in the data active = inhibition above about 85%;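 note: plate controls were untreated cells for no effect and reference antibiotic for full effect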
# BJeLR viability: MLPCN primary cell-based screen for lethality selective to Ras in HRASV12 cells; BJeLR (HRASV12) viability, CellTiter-Glo ATP luminescence, 48 h; inhibition, % (no concentration beside the values); actives 0.17% (n = 300,000); AID 1554, 2009; in the data active = inhibition above about 50%; inconclusive = no clear call, values can overlap the other calls
# PfHsp40 rescue: rescue of yeast from PfHsp40 toxicity, primary screen, S. cerevisiae, ATP luminescence; actives 0.68% (n = 340,000); S. cerevisiae expressing PfHsp40, growth rescue; AID 504582, 2011; growth rescue, % at 12.5 µM; in the data active = growth rescue above about 28%, passing the limit was not always enough; inconclusive = no clear call, values can overlap the other calls;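 note: yeast W303a lacking pdr1 and pdr3 grown in galactose medium; growth measured after three days at 30 °C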
# CCHF vOTU inh: CCHFV vOTU protease inhibitors, primary screen, biochemical, Pep-AMC substrate, fluorescence; Crimean-Congo hemorrhagic fever virus L polyprotein viral ovarian tumor (vOTU) protease …; actives 0.55% (n = 370,000); inhibition, % at 11.5 µM; in the data active = inhibition above about 30%; note: 0% = vehicle wells with enzyme and 100% = no enzyme wells
# Sa ugtP lethal: growth inhibition of ugtP-null S. aureus, primary screen, RN4220 ugtP deletion, OD600; AID 1259309, 2017; actives 0.54% (n = 330,000); 16 h; growth inhibition, % (test concentration not listed); in the data active = growth inhibition above about 68%;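 note: plate controls were untreated wells for no effect and antibiotic for full effect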
# Numbers without * were called inactive; ? = inconclusive; . = not tested or not shown; ! = repeats disagree.
SMILES,Sa RN4220 lethal,BJeLR viability,PfHsp40 rescue,CCHF vOTU inh,Sa ugtP lethal
CCOC(=O)c1cccc(C2=CC(=O)CC(c3ccc(Cl)cc3)C2)c1 (stereo not drawn),-7.9,.,.,.,-2.9
Cc1[nH]n(-c2ccccc2)c(=O)c1/C=N/NC(=O)c1ccc(O)cc1O,.,-3.7,51.6*,.,.
CC(C)COC(=O)c1cccc2c1-c1ccccc1/C2=N\O,.,7.1,?,17.9,.
CC(=O)/C(N=Nc1cc2c(c([N+](=O)[O-])c1C)C(C)(C)CC2(C)C)=C(\C)O,-2.9,2.2,.,-9.7,89.2*
CN1CCN(S(=O)(=O)c2ccc(NC(=S)NC(=O)c3ccc(Cl)cc3)cc2)CC1,4.3,.,-1.5,19.4,90.5*
Cc1cc(C)nc(NN=Cc2cc(Br)ccc2O)n1,7.3,.,.,.,8.0
COc1cc(SC)ccc1C(=O)Nc1ccc(C)cc1,-0.6,.,146.7*,5.0,8.6
Cc1ccc2[nH]cc(C(=O)CCl)c2c1,16.1,53.9*,1.6,-1.9,30.7
CN(C)n1cccc1/C=C(\C#N)S(=O)(=O)c1cccc(Cl)c1,4.5,-0.8,31.8*,-6.3,1.4
O=C(CNC(=O)c1ccccc1Br)NN=Cc1ccccc1O,3.6,.,.,.,-2.7
CN(C)c1nc(SCc2ccc(Cl)cc2)nc2c1CCCC2,-2.7,-2.9,220.3*,9.7,-15.3
CC[n+]1c(/C=C/Nc2ccccc2)sc2ccccc21,7.6,11.4,-0.6,16.3,-6.5
COc1cccc(-c2cc3nc(-c4ccccc4)cc(N4CCCC(O)C4)n3n2)c1 (stereo not drawn),-11.5,1.5,72.1*,-42.8,-22.9
Cc1cc(C(=O)N/N=C/c2ccc(O)c(O)c2O)c(C)n1-c1ccccc1,.,0.9,87.2*,-2.2,.
CCCCCCC(C)(C)c1ccc([C@@H]2C[C@H](O)CC[C@H]2CCCO)c(O)c1,.,.,68.3*,19.3,.
Cc1ccc(C(=O)OCC(=O)Nc2ccc(Cl)cn2)s1,5.3,.,1.0,-0.3,4.9
CC1=C(C(=O)Nc2ccc(CC(=O)NCc3ccccc3C)cc2)SCCO1,2.1,-13.7,0.5,13.8,5.0
O=C1N(c2ccccc2)C[C@@H]2C[C@@H](c3cc4ccccc4o3)N3CCC[C@@]123,-5.5,51.1*,-0.8,-14.8,18.8
Cc1ccc(OCC(O)CN2C(=O)NC(C)(C)C2=O)cc1 (stereo not drawn),0.9,-7.6,53.0*,2.0,2.7
Nc1cc2c3ccccc3ccc2c2ccccc12,-10.1,.,249.1*,-28.4,5.8
CON/C=N/C(=S)Nc1ncc(C(F)(F)F)cc1Cl,13.7,10.2,0.2,2.7,-0.2
CCC(=O)Nc1ccc(C(=O)Cn2ncc(Cl)c(Cl)c2=O)cc1,.,-4.8,0.1,-1.3,.
O=[N+]([O-])c1ccc(C=Nn2cnc3ccccc32)s1,18.0,.,.,.,11.5
O=C(Nc1nnc(-c2ccccc2Cl)o1)c1nc2ccccc2s1,98.5*,8.7,17.7,12.8,99.9*
O=C1NC(=S)S/C1=C/c1ccc(N2CCOCC2)o1,10.4,21.2,0.0,.,-1.1
SMILES,Sa RN4220 lethal,BJeLR viability,PfHsp40 rescue,CCHF vOTU inh,Sa ugtP lethal
COc1ccc(C(=O)N2CC3(CC(c4cccc([N+](=O)[O-])c4)=NO3)CC2C(=O)NCC(N)=O)cc1 (stereo not drawn),3.4,.,.,.,-0.6
O=[N+]([O-])c1cc(C=NN2CCN(Cc3ccccc3)CC2)ccc1Cl,-1.1,.,.,.,4.7
Cc1ccc(-n2[nH]c(C)c(/C=N/NC(=O)c3ccc(O)cc3O)c2=O)cc1,.,3.2,76.5*,.,.
CCN(CC)c1ccc(/C=N/Nc2nc(C)cc(=O)[nH]2)c(O)c1,.,67.4*,2.8,9.7,.
Cc1cccc(C)c1NS(=O)(=O)c1ccc(-c2cnc(C3CC3)o2)cc1,51.0,59.7*,282.8*,10.3,10.2
COc1ccc(N2C(=O)CC(SCc3ccc(Cl)cc3)C2=O)cc1 (stereo not drawn),2.8,-9.1,70.4*,4.7,-2.2
O=C(Nc1ccc(S(=O)(=O)Nc2ccc(F)cc2)cc1)c1ccc(CN2CCOCC2)cc1,-3.3,12.7,-0.5,-7.6,8.6
CCN(CC)c1ccc(C=NNC(=O)c2cccc(S(=O)(=O)N3CCOCC3)c2)c(O)c1,11.1,.,.,.,8.7
CC(=O)Nc1ccc(C(=O)NN=C(C)CC(=O)Nc2ccc(OCc3ccccc3)cc2)cc1,-4.7,.,.,.,0.4
Nc1nonc1-n1nnc(C(=O)NN=Cc2ccoc2)c1CSc1ccc(Cl)cc1,-0.9,.,.,.,-12.5
O=C1Nc2ccccc2OCc2c1cccc2[N+](=O)[O-],18.7,-4.2,-2.6,-15.6,9.0
CCc1nnc(NS(=O)(=O)c2ccc(NC(=S)NC(=O)c3ccc(Br)cc3)cc2)s1,29.1,10.6,-2.0,20.3,85.9*
COC(=O)C1CC2CCC(O)CC2N1Cc1ccc(C(C)(C)C)cc1 (stereo not drawn),8.6,.,.,.,9.2
Cc1ccc(CN2CCN(N=Cc3cc(Br)ccc3O)CC2)cc1,-5.3,.,.,.,26.6
NC(=O)c1cn(C2OC(CO)C(O)C2O)c2ncnc(N)c12 (stereo not drawn),2.5,91.0*,-2.0,3.5,-1.9
COc1cc(NCc2ccccc2O)c2ncccc2c1,3.6,11.5,0.7,8.8,-6.3
Cc1ccc(C(=O)N2CCN(c3ccccc3Cl)CC2)cc1[N+](=O)[O-],2.7,-10.0,110.7*,0.8,8.9
Cc1[nH]n(-c2ccccc2)c(=O)c1C=NNc1nncc(-c2ccccc2)n1,96.3*,.,.,.,98.2*
Nc1nc(-c2c[nH]c3ccccc23)cs1,3.4,-2.8,1.6,2.5,-11.6
CC(C)NC(=S)NC(=O)c1ccc(-c2ccccc2)cc1,27.8,-0.7,59.5*,7.8,-19.2
O=C(Cc1ccccc1)NN=Cc1cc(Br)c(Br)o1,3.6,.,.,.,-6.3
COc1ccccc1-n1cnnc1SCc1csc(-c2ccccc2)n1,11.0,.,-0.1,4.6,-1.8
O=C(O)c1cn(-c2ccc(N3CCCC3)c(F)c2)c2c(F)c(F)c(F)cc2c1=O,8.4,3.8,-1.1,6.5,100.3*
COc1ccc(C2C=CCN(C(=O)C3CCCC3)C(Cc3ccccc3)C(=O)N2Cc2ccc(F)cc2)cc1 (stereo not drawn),-2.9,.,.,.,-3.2
CN(C)c1ccc(Cc2cc3c(O)ccc(O)c3cc(Cc3ccc(N(C)C)cc3)c2=O)cc1,.,.,-0.9,33.9*,.
SMILES,Sa RN4220 lethal,BJeLR viability,PfHsp40 rescue,CCHF vOTU inh,Sa ugtP lethal
Cc1nc2ccc(C(=O)NCc3ccc4c(c3)OCO4)cc2s1,-0.9,0.5,588.9*,-3.1,7.0
O=C(C=Cc1ccc([N+](=O)[O-])cc1)NCC1CCCO1 (stereo not drawn),2.6,.,.,.,-2.3
FC(F)(F)c1cccc(N2CCc3cn[nH]c32)c1,31.5,7.3,292.5*,1.1,18.8
Cc1ccc(C(=O)Sc2cccccc2=O)cc1,34.4,103.8*,698.3*,12.7,39.8
Cc1ccc(-c2cc3ccccc3nc2N2CCCC2)cc1,-2.8,14.2,-0.2,0.1,89.4*
COc1cccc(/C=N/NC(=O)c2cc(-c3cccn3C)n[nH]2)c1O,.,2.2,160.3*,7.4,.
Cc1cccc(C(=O)NN=Cc2ccncc2)c1,-0.2,.,.,.,4.9
